POLI inh – inhibitors of human DNA polymerase iota; Q9UNA4; Pol iota fluorescent replication assay, 10 min; Potency, µM (titrated, usually from 115 µM), for the others: top-dose activity, negative = inhibition, hits mostly inhibitors; 1% of 390,000 active; AID 588590; also: potency is read from the fitted curve at half-maximal effect
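Fluorescent replication assay read twice, at 0 min and 10 min after adding 50 nM (final) substrate. Enzyme (10 nM) and compounds were first incubated 15 min at room temperature; enzyme-free buffer wells were negative controls.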
Pol beta inh – blocks human DNA polymerase beta activity. Pol beta primer extension/strand displacement, fluorescence kinetic. Potency, µM (doses to about 114 µM), inactives show at the highest dose activity change, negative = inhibition, usual class: inhibitors. 1.3% of 340,000 active. AID 485314; also: potency is read from the fitted curve at half-maximal effect; % is scaled to controls: 0 for no effect and ±100 for the full control effect
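Human Pol beta at 10 nM; strand-displacement substrate 50 nM final. Compound exposure 15 min at room temperature before start, reaction 10 min at room temperature.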
PI5P4K alpha inh – inhibitors of human PI5P4K alpha | P48426 | PI5P4Kalpha enzyme, ADP-Glo luminescence, 60 min; stronger effect = lower value | max response, % | 1.2% of 330,000 active; active = max response of -50% or lower; inconclusive = between -30% and -50%; inactive = -30% or higher; also: value at the top dose of about 77 µM; % is scaled to controls: 0 for no effect and ±100 for the full control effect
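Controls without substrate or without enzyme flank wells where PI5P4Kalpha converts substrate using 5 microM ATP (final). Incubation lasts 60 minutes at room temperature; ADP formed is read by ADP-Glo luminescence.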
Pol kappa inh-1 – inhibitors of human DNA polymerase kappa; Potency, µM (series often up to 107 µM), for the others: at the highest dose activity, negative = inhibition, actives largely listed as inhibitors; AID 588579; purified Pol kappa, fluorescent DNA synthesis assay, 10 min; Q9UBT6; 0.53% of 400,000 active; also: potency is read from the fitted curve at half-maximal effect; % is scaled to controls: 0 for no effect and ±100 for the full control effect
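10 nM Pol kappa was preincubated with compounds for 15 min at room temperature. Reaction started with 50 nM (final) substrate. Fluorescence read kinetically at 0 and 10 min.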
WRN helicase inh – WRN helicase (human) inhibition | WRN helicase unwinding, fluorescent forked duplex, kinetic | Potency, µM (top dose mostly 114 µM), for inactives: top-dose activity change, negative = inhibition, actives largely listed as inhibitors | 0.46% of 360,000 active | AID 651768; also: potency is read from the fitted curve at half-maximal effect; % is scaled to controls: 0 for no effect and ±100 for the full control effect; nearly all actives have a fitted effect of over 55% in size
Target sequence (Q14191 whole entry, looked up): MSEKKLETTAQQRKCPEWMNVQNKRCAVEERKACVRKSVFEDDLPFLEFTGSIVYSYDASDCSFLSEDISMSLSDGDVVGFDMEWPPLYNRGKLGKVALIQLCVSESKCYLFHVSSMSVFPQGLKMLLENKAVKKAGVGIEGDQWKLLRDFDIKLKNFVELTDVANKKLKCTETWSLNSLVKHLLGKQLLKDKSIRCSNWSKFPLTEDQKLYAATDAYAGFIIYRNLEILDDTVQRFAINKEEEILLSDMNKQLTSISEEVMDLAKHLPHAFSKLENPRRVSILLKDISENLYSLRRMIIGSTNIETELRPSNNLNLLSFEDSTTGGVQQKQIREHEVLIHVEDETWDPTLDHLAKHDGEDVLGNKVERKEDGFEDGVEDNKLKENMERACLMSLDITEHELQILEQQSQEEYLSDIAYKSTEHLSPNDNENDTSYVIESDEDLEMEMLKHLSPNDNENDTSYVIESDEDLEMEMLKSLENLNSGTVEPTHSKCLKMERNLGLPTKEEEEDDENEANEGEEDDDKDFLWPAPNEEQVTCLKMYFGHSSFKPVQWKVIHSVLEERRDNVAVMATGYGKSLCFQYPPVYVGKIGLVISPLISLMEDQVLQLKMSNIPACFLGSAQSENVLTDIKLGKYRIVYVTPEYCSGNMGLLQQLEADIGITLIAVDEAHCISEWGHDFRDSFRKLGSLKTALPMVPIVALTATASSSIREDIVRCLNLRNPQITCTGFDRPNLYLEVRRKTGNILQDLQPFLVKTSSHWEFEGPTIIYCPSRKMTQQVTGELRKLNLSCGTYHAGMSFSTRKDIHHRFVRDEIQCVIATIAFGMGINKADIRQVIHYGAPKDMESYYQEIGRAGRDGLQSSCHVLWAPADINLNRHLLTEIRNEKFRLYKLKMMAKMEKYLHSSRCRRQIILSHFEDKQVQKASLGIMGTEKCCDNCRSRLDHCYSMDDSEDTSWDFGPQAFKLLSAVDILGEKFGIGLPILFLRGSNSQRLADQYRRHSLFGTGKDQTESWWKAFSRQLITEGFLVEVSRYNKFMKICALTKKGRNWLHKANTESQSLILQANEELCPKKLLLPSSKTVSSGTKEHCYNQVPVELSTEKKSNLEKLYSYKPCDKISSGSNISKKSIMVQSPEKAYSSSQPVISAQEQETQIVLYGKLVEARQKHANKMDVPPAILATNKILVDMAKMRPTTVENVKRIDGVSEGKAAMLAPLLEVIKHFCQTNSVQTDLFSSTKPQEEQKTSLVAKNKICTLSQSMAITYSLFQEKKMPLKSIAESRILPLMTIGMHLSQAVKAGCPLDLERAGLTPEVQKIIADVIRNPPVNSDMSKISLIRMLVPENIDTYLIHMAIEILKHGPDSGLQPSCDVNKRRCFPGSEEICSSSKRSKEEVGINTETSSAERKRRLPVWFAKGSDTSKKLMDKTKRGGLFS
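Enzyme (20 nM final) and test compound sit together 15 min at room temperature before substrate addition. Substrate is a single-forked duplex oligonucleotide (100 nM) labelled with fluorophore and quencher, with 2 mM ATP; helicase unwinding raises red fluorescence, read kinetically.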
Pol eta inh-1 – inhibitors of human DNA polymerase eta | AID 588591 | Potency, µM (titrated, usually from 114 µM), for inactives: at the top dose activity change, negative = inhibition, actives largely listed as inhibitors | 1.2% of 390,000 active | recombinant Pol eta, fluorescent DNA replication assay; also: potency is read from the fitted curve at half-maximal effect; % is scaled to controls: 0 for no effect and ±100 for the full control effect
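Pol eta at 10 nM preincubated with compounds 15 min at room temperature; reaction started with fluorescent substrate (50 nM final) and read kinetically at 0 and 10 min.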
PGK validate – validation of Trypanosoma brucei phosphoglycerate kinase inhibitors. shares compounds with Pol kappa inh-1. TbPGK coupled GAPDH assay, Kinase-Glo luminescence. Potency, µM (doses to about 57.5 µM), for inactives: at the highest dose activity change, negative = inhibition, usual class: inhibitors. 79% of 500 active; also: potency is read from the fitted curve at half-maximal effect; % is scaled to controls: 0 for no effect and ±100 for the full control effect; nearly all actives have a fitted effect of over 65% in size
Pol iota confirm – Confirm cherry-picked inhibitors of human polymerase iota; Potency, µM, hits mostly inhibitors; Pol iota primer extension, TAMRA/BHQ fluorescence; 77% of 1,500 active; shares compounds with Pol kappa inh-1; AID 720496; also: potency is read from the fitted curve at half-maximal effect
Pol kappa inh-2 – confirmation of human DNA polymerase kappa inhibitors | shares compounds with Pol eta inh-1 | purified Pol-kappa, fluorescent strand-displacement substrate | Potency, µM, most hits filed as inhibitors | 76% of 920 active; also: potency is read from the fitted curve at half-maximal effect
Pol eta inh-2 – Pol eta (human) inhibition, cherry-pick confirmation; Pol eta primer extension, TAMRA/BHQ fluorescence, 10 min; AID 720502; Potency, µM, actives largely listed as inhibitors; 64% of 2,600 active; shares compounds with Pol eta inh-1; also: potency is read from the fitted curve at half-maximal effect
Starred values were filed as active, the others as inactive; u = inconclusive; x = not tested or not shown; [ ] = another dose, or the depositor's remark. Sampled rows, rich in hits. Any-hit rate of the full collection: about 2.8%. Unless noted, calls follow the shape of the dose curve; as a rule, active = well fitted curve in the direction sought with a large enough effect; inconclusive = small, poorly fitted or top-dose-only effect, or another doubt; inactive = no such curve, though single readings can be large; an effect the other way counts as inactive or inconclusive.

SMILES	POLI inh	Pol beta inh	PI5P4K alpha inh	Pol kappa inh-1	WRN helicase inh	Pol eta inh-1	Pol iota confirm	Pol eta inh-2	others
CCCCCNC(=O)C(c1ccncc1)n1c(=O)c(-c2ccco2)nc2ccccc21 (stereo not drawn)	x	x	u	x	0.2%	x	x	x
COc1cc(/C=N/Nc2nncn2/N=C/c2ccc(O)c(OC)c2)ccc1O	20µM*	2.2%	-22.6	-8.4%	-10.0%	-32.9%	x	x	PGK validate=u
Nc1ccc(O)c2c1C(=O)c1ccccc1C2=O	39.8µM*	2.82µM*	-96.5*	28.2µM*	31.6µM*	8.91µM*	18.9*	21.3*	PGK validate=11.6µM*;Pol kappa inh-2=3.36*
N#CCC(=O)Nc1ccc(C(=O)OCC(=O)N2CCN(C(=O)c3ccco3)CC2)cc1	44.7µM*	x	-21.9	44.7µM*	u	u	u	u
COc1cc(/C=N/NC(=O)c2ccc([N+](=O)[O-])cc2Cl)cc(Br)c1O	13.9%	2.1%	8.2	-3.5%	-32.0%[57.1 µM]	-16.8%	x	x
Oc1ccccc1Nc1nc(NCC2CCCO2)c2ccccc2n1 (stereo not drawn)	-7.6%	-18.4%	x	-4.4%	-15.9%	-6.7%	x	x
CC(=O)c1ccc(NC(=O)Nc2nnc(N3CCCC(C)C3)s2)cc1 (stereo not drawn)	11.5%	25.4%	x	-8.1%	x	-14.5%	x	x
O=C(O)C(Cc1ccccc1)N1C(=O)/C(=C/C=C/c2ccco2)SC1=S (stereo not drawn)	1.12µM*	1.58µM*	-98.8*	3.16µM*	10µM*	1.41µM*	2.99*	3.38*	PGK validate=5.8µM*
Nc1cc(S(=O)(=O)O)cc([N+](=O)[O-])c1O	7.94µM*	-14.4%	-13.4	28.2µM*	u	4.47µM*	8.44*	5.36*	PGK validate=2.91µM*
O=C(O)c1ccc(COc2ccccc2/C=C2/NC(=O)N(c3cccc(Cl)c3)C2=O)cc1	28.2µM*	25.1µM*	-50.4*	39.8µM*	u	10µM*	33.6*	33.8*	Pol kappa inh-2=18.9*
Cc1ccccc1CNC(=O)c1ccc(CN2CC(=O)N3CCCCC3C2=O)cc1 (stereo not drawn)	8.2%	6.2%	x	-19.7%	x	2.1%	x	x
CCN(Cc1ccncc1)C(=O)c1cc(Br)cc(Br)c1O	21.5%	57.2%	-0.2	4.7%	-17.2%	-4.5%	x	x
CC1=C(C(=O)OCC(Cl)(Cl)Cl)N2C(=O)C(NC(=O)Cc3ccccc3)C2SC1 (stereo not drawn)	75.7%	1.6%	4.6	-11.7%	1.4%	8.1%	x	x
COC1=C(Br)C(=O)c2nc(C)ccc2C1=O	x	x	-68.0*	x	50.1µM*	14.1µM*	26.7*	30.1*	Pol kappa inh-2=18.9*
COc1ccc(NC(=O)C2=C(C)Nc3nc(SCc4ccccc4C)nn3C2c2cc(OC)c(O)c(OC)c2)cc1 (stereo not drawn)	28.2µM*	8.91µM*	x	-27.6%	x	u	u	x	Pol kappa inh-2=u
O=C(Oc1cc(=O)oc2c1c(=O)n1c3c(cccc23)CC1)c1ccc(F)cc1	u	u	-13.0	0.8%	-13.1%	-15.1%	10.6*	x
O=C(O)c1ccc(CSc2nc3ccc(NC(=O)c4ccccc4C(=O)O)cc3s2)cc1	u	1.1%	-18.3	-12.2%	u	25.1µM*	u	u	Pol kappa inh-2=84.4*
Cc1nn(C)c2c1c(-c1ccccc1)cc(=O)n2CC(=O)NC(C)c1ccccc1 (stereo not drawn)	u	14.1µM*	x	u	x	25.1µM*	33.6*	26.9*	Pol kappa inh-2=16.8*
O=C(O)c1cc(-c2ccc(/C=C3/SC(=S)N(Cc4ccccc4)C3=O)o2)ccc1Cl	12.6µM*	15.8µM*	u	79.4µM*	u	10µM*	75.2*	26.9*
CC(C)(C)c1ccc(S(=O)(=O)c2cnc(SCC(=O)Nc3ccc(F)c(Cl)c3)[nH]c2=O)cc1	u	79.4µM*	x	u	x	28.2µM*	u	u
C=C1C=CS(=O)(=O)N(C(C)C(=O)OC)C1 (stereo not drawn)	u	x	x	-31.5%	x	x	x	x
COc1cc(/C=N/NC(=O)c2ccccc2O)ccc1OCC(=O)Nc1ccccc1	28.2µM*	6.31µM*	-2.6	50.1µM*	u	50.1µM*	42.3*	u	Pol kappa inh-2=16.8*
Cc1ccc([N+](=O)[O-])cc1N=Nc1c(-c2ccc([N+](=O)[O-])cc2)[nH]n(C(N)=S)c1=O	u	-19.3%	u	-11.8%	-2.0%	u	x	x
Cc1ccc(S(=O)(=O)NC(=O)C2(C)CCN2C(=O)COc2ccc(Cl)cc2)nc1 (stereo not drawn)	x	x	3.0	x	-6.2%	x	x	x
Cc1cc(C)c(NC(=O)Cn2c(=O)n(Cc3ccc(C(=O)NCc4ccco4)cc3)c(=O)c3sccc32)c(C)c1	u	1.12µM*	x	u	x	u	47.4*	67.5*
SMILES	POLI inh	Pol beta inh	PI5P4K alpha inh	Pol kappa inh-1	WRN helicase inh	Pol eta inh-1	Pol iota confirm	Pol eta inh-2	others
COc1ccc(O)c(/C=N/NC(=O)c2c(C)nnn2-c2nonc2N)c1	u	4.47µM*	-10.6	u	u	u	75.2*	x	Pol kappa inh-2=u
CC(C)(C)c1ccc(C(=O)C[n+]2ccc(Cl)c3ccc(Cl)cc32)cc1	7.1%	x	x	-2.8%	x	x	x	x
COc1cccc(CNc2nc3cc(C(C)=C(C)C)sc3c(=O)n2C)c1	x	x	5.8	x	-7.0%	x	x	x
CCOc1ccc(C2C(=O)N(C3CCCCCC3)CC(=O)N2Cc2ccccc2)cc1OC (stereo not drawn)	17.0%	-1.2%	x	3.9%[60.1 µM]	x	-18.0%	x	x
Cc1ccccc1C(=O)Nc1nc(-c2ccc(Br)cc2)ns1	8.4%	23.8%	x	8.7%	x	-1.7%	x	x
Cc1ccc2cccc(OCC(=O)Nc3ccc4c(c3)OCO4)c2n1	163.5%	10.7%	-6.2	-4.1%	-0.4%	-3.5%	x	x
C=CCn1c(O)c(N=NC(=O)CNC(=O)/C=C/c2ccco2)c2ccccc21	28.2µM*	14.1µM*	x	u	u	50.1µM*	37.7*	75.7*
